Most compounds without a hit are left out; they make up all but 2.9% or so of the library.
GRK2 aptamer HTS: compounds blocking aptamer binding on GRK2 – biochemical, human GRK2, bead flow cytometry, HTS, primary screen; inhibition of aptamer binding, % at 10 µM; FAM-aptamer displacement from GRK2; AID 488847, 2010; 330,000 compounds, 0.59% hits;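 active means inhibition of aptamer binding above 40%, roughly 3 SD of noise, on plates passing a quality check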;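 further: median bead fluorescence of bound FAM aptamer so fluorescent compounds give negative values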
MEKK3 PB1 HTS: modulators of MEKK3-MEK5 PB1 binding, primary screen, biochemical, wildtype MEKK3, multiplex bead flow cytometry, Alexa488-MEK5 | Mitogen-activated protein kinase kinase kinase 3 (Homo sapiens), Q99759 | bead-based flow cytometry, Alexa488-MEK5 binding to MEKK3; actives lie on both sides; 0 = blocked by unlabeled MEK5, 100 = vehicle | binding response (% of control), % at 10 µM | 290,000 compounds, 1.4% hits | AID 1529, 2009;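 active means binding response more than 3 SD above or below the average of its plate-row segment, actives on both sides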;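 further: Alexa488 bead fluorescence after subtracting the streptavidin-only scavenger bead signal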
Target sequence (Q99759 whole entry, looked up): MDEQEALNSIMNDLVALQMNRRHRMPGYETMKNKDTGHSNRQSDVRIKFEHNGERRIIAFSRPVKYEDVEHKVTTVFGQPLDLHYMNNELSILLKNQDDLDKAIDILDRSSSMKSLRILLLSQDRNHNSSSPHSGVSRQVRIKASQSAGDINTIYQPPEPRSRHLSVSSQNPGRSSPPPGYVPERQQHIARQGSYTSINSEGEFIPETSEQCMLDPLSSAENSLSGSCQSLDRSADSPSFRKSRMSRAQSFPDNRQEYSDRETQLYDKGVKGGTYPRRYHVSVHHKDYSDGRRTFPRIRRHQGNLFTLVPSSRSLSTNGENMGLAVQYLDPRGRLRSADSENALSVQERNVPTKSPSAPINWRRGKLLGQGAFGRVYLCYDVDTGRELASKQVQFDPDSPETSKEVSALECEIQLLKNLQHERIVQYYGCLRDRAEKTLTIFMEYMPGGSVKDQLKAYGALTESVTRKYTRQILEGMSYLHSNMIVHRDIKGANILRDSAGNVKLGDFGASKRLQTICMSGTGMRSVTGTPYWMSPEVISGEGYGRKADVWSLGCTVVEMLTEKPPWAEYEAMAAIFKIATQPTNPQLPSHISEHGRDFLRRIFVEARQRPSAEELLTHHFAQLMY
Beta2AR agonist: beta2AR agonists driving receptor internalization, primary screen, cell-based, FAP fluorogen, flow cytometry; Beta-2 adrenergic receptor (Homo sapiens), P07550; Am2.2-beta2AR cells; response, % (test concentration not listed); 340,000 compounds, 0.43% hits; AID 504454, 2011;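 active means response above a set limit, near 3 SD of response in nonfluorescent compounds, cut at about 42% in these data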
MEKK2mut PB1 HTS: MEK5 binding signal on mutant MEKK2 PB1, primary screen, biochemical, multiplex bead flow cytometry, Alexa488-MEK5 | 290,000 compounds, 0.35% hits | Alexa488-MEK5 binding to MEKK2 mutant | percent response, % at 10 µM | AID 1530, 2009; in the data active means percent response above about 24%, passing the limit was not always enough
MEKK2 WT-MEK5: modulators of MEK5 binding to wildtype MEKK2, primary screen, biochemical, multiplex bead flow cytometry, Alexa488-MEK5; 290,000 compounds, 1.1% hits; binding response (% of control), % at 10 µM; Alexa488-MEK5 binding to MEKK2 WT; actives lie on both sides; in the data active means binding response below about 67% or above about 130%
B2AR ag CP1: beta2AR agonists via receptor internalization, confirmation, cell-based, FAP fluorogen, flow cytometry, single point, cherry pick 1 | Am2.2-beta2AR cells, FAP surface receptor; stronger effect = lower value | shares compounds with Beta2AR agonist | percent response (surface receptor), % at 10 µM | AID 540358, 2011 | 1,100 compounds, 25% hits;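 active means surface receptor percent response at or below 58%, roughly 3 SD from nonfluorescent compounds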
FAP fluor counter: flagged in Am2.2 fluorescence counterscreen for beta-2AR agonists; shares compounds with Beta2AR agonist; Am2.2 cells, FAP fluorogen flow cytometry; stronger effect = lower value; calls only at 10 µM; 1,100 tested, under 10 active; AID 588765;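 active means percent response below a set limit in fluorescence channel 1 and below 50% in channel 8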
* hit, by the source's call; i = inactive; x = not tested or not shown; ! = a repeat was not active.

SMILES	GRK2 aptamer HTS	MEKK3 PB1 HTS	Beta2AR agonist	MEKK2mut PB1 HTS	MEKK2 WT-MEK5	B2AR ag CP1	FAP fluor counter
CC1CCC(NC(=O)CCS(=O)(=O)c2ccc3c(c2)CCN3C(=O)C2CC2)CC1 (configuration not stated)	2	102	105*	0	101	18*	i
COc1ccc(S(=O)(=O)N(CC(=O)N2CCN(c3ccccc3OC)CC2)c2ccccc2)cc1	1	97	-4	5	107	x	x
COC(=O)c1ccc2c(=O)[nH]c(CSc3nc(C)cs3)nc2c1	0	99	2	-1	103	x	x
COC(=O)CCC(=O)c1oc2ccccc2c1NC(=O)CCCN1C(=O)c2ccccc2C1=O	4	100	2	1	101	x	x
COC(=O)CSc1nnc(CNc2nc(-c3ccccc3)cs2)n1C	0	93	-1	0	100	x	x
O=c1c2ccccc2[nH]c(=S)n1Cc1ccc2c(c1)OCO2	7	101	-11	-3	102	x	x
CSc1ccc(C(=O)C2CCCN(Cc3cccn3-c3cccnc3)C2)cc1 (configuration not stated)	0	108	70*	17	119	19*	i
COc1ccc(CNC(=O)CN(C(=O)c2snc(C(N)=O)c2N)c2ccc(F)cc2)cc1	5	105	47*	13	103	87	i
Cc1ccc(NC(=O)c2ccc3c(c2)C(=O)N(CC2CCCO2)C3=O)cc1C (configuration not stated)	0	95	7	-6	97	113	i
Nc1cc(N)nc(SCc2cc([N+](=O)[O-])cc3c2OCOC3)n1	0	100	55*	0	100	10.0*	i
Cn1c(CNc2nc(-c3ccccc3)cs2)nnc1SCC(=O)N1CCc2ccccc21	1	97	46*	-2	98	73	i
COCCn1c(SCc2nnc(-c3ccccc3)o2)nc2sc3c(c2c1=O)CCC3	x	98	121*	-4	95	130	i
CCOC(=O)c1ccc(NC(=S)NNC(C)(C)C)cc1	0	103	-4	7	99	95	i
COC(=O)c1ccc2c(=O)[nH]c(CSc3nc(-c4ccc(F)cc4)cs3)nc2c1	0	99	64*	0	97	106	i
COc1ccc(S(=O)(=O)N(C)CC(=O)N2CCN(c3ccccc3)CC2)cc1	1	95	-15	-10	94	124	i
Cn1c(=O)c2[nH]c(C(O)c3ccc(Cl)cc3)nc2n(C)c1=O (configuration not stated)	x	x	-7	x	x	x	x
Cc1ccc([N+](=O)[O-])cc1N=Nc1c(-c2ccc([N+](=O)[O-])cc2)[nH]n(C(N)=S)c1=O	x	89	20	-19	84	101	i
COCCn1c(SCC(=O)Nc2ncc(C)s2)nc2sc3c(c2c1=O)CCC3	x	99	x	-1	100	x	x
Nc1cccc(C#Cc2ccc3c(=O)c4ccccc4oc3c2)c1	0	x	48*	x	x	28*	i
COc1ccc(C(CCNCc2ccc(OC)c(OC)c2)c2ccc(F)cc2)cc1 (configuration not stated)	0	91	-7	-10	114	111	i
COc1ccc(-c2sc3ccc(OC)cc3c2C#Cc2cncn2C)cc1	0	x	21	x	x	x	x
CCOc1cccc(CN2CCC(Oc3ccc(C(=O)N4CCCC4)cc3)CC2)c1	1	100	-6	-1	104	114	i
Cc1ccc(C)c(-n2ccnc2SCC(=O)c2c(N)n(C3CC3)c(=O)[nH]c2=O)c1	0	x	7	x	x	x	x
O=C(Nc1ccc(NC(=O)c2cccs2)cc1)c1cccs1	2	98	-10	5	100	x	x
O=C(CN1CCC(C(=O)c2ccc(Cl)cc2)CC1)NC1CCCC1	1	92	-1	-5	94	x	x
SMILES	GRK2 aptamer HTS	MEKK3 PB1 HTS	Beta2AR agonist	MEKK2mut PB1 HTS	MEKK2 WT-MEK5	B2AR ag CP1	FAP fluor counter
COc1ccccc1N1CCN(C(=O)CN(C)S(=O)(=O)c2ccc(C)cc2)CC1	x	x	x	x	x	47*	i
Cc1ccc(Nc2nc(-c3c(C)nc4ccccn34)cs2)cc1	0	108	43*	12	115	88	i
Cc1cccc(CN2CCC(Oc3ccc(C(=O)N4CCCCC4)cc3)CC2)c1	1	98	12	2	107	86	i
COc1ccc(S(=O)(=O)N(Cc2ccco2)Cc2cc3ccccc3[nH]c2=O)cc1	3	100	-9	9	101	161	i
CCCc1nc2nc(C)c(NS(=O)(=O)c3ccc(C4CCCCC4)cc3)c(=O)n2[nH]1	1	102	7	0	98	x	x
Cc1cc(C)[n+](Cc2ccccc2)cc1C(N)=O	x	x	0	x	x	x	x
NC(=S)n1[nH]c(-c2ccc([N+](=O)[O-])cc2)c(N=Nc2ccc(Cl)cc2)c1=O	x	97	2	0	91	103	i
Cc1ccc(C(=O)NCCNC(=O)c2ccc(C)nc2)cc1	0	103	61*	2	98	115	i
O=c1[nH]c2ccccc2cc1CN(Cc1ccco1)S(=O)(=O)c1ccccc1	5	96	-22	-2	96	160	i
Cc1ccccc1CN1CCC(Oc2ccc(C(=O)N3CCCC3)cc2)CC1	0	96	5	-12	96	x	x
O=C(CCCCCNc1nc(=S)[nH]c2ccccc12)NCCc1ccc(Cl)cc1	0	101	55*	-9	99	109	i
COc1ccc(-c2sc3cc4c(cc3c2C#Cc2cncn2C)OCO4)cc1	2	x	56*	x	x	90	i
Cc1nc(S(=O)(=O)Cc2ccc(Cl)cc2)nc2c1CCC2	3	98	-1	-4	100	x	x
CC(=O)c1oc2ccccc2c1NC(=O)CCCN1C(=O)c2ccccc2C1=O	1	104	68*	8	103	101	i
O=[N+]([O-])c1cc2c(c(CSc3ncccn3)c1)OCOC2	0	90	-15	-3	87	x	x
Cc1ccc(CS(=O)(=O)c2nc3c(c(N(C)C)n2)CCCC3)cc1	0	100	73*	2	103	27*	i
COc1ccc(S(=O)(=O)N(C)CC(=O)N2CCN(c3ccc(F)cc3)CC2)cc1OC	1	95	2	-3	98	5.1*!	i

Screens: PubChem BioAssay, NMMLSC
